The nature of experiment [1]: qHTS for Inhibitors of Plasmodium falciparum (DD2) proliferation (AID 504314). Further: potency means the concentration at half of the fitted maximal effect.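 On activity, negative = inhibition: parasite DNA measured by SYBR Green fluorescence after red cell lysis; plate controls were DMSO vehicle for no effect and artemisinin wells for full effect.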 As to conditions: P. falciparum Dd2 in erythrocytes, SYBR Green growth, 72 h; series mostly up to 6.11 µM. Summed up: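 SYBR Green growth assay: 72 h compound exposure of infected red cells (2.5% hematocrit, 0.3% parasitemia), then lysis and overnight dye staining, fluorescence 485/535 nm. Values scaled between DMSO and 0.29 uM artemisinin controls.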
Background: qHTS replaces the single test concentration by a dilution series.

Experiment [2] in a line: qHTS for Inhibitors of Plasmodium falciparum (GB4) proliferation (AID 504315). Further: nearly all actives have a fitted effect of over 50% in size. Further: potency means the concentration at half of the fitted maximal effect. The settings on record: P. falciparum GB4 in erythrocytes, SYBR Green DNA, 72 h; series mostly up to 6.7 µM. Summed up: (§1)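 Parasite growth measured as SYBR Green DNA fluorescence (ex 485, em 535 nm) after overnight lysis following 72 h culture at 37 °C, 0.3% parasitemia, 2.5% hematocrit. Values normalized against DMSO and 0.29 uM artemisinin controls, with plate-stack correction.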

Experiment [3] in a line: qHTS for Inhibitors of Plasmodium falciparum (7G8) proliferation (AID 504316). Further: nearly all actives have a fitted effect of over 65% in size. Further: potency means the concentration at half of the fitted maximal effect. The settings on record: P. falciparum 7G8 in erythrocytes, SYBR Green DNA, 72 h; series mostly up to 6.7 µM. Summed up: as §1
Experiment [4] is described as follows: qHTS for Inhibitors of Plasmodium falciparum (HB3) proliferation (AID 504318). Further: nearly all actives have a fitted effect of over 60% in size. Further: potency means the concentration at half of the fitted maximal effect. The settings on record: P. falciparum HB3 in erythrocytes, SYBR Green DNA, 72 h; series mostly up to 7.21 µM. Summed up: as §1
A short description of experiment [5]: qHTS for Inhibitors of Plasmodium falciparum (CP250) proliferation (AID 504320). Further: potency means the concentration at half of the fitted maximal effect. The settings on record: P. falciparum CP250 in erythrocytes, SYBR Green DNA, 72 h; series mostly up to 6.7 µM. In outline: as §1
For experiment [6], the target named is Atrial natriuretic peptide receptor 1 (Homo sapiens) (UniProt P16066). As to the kind of experiment: Natriuretic polypeptide receptor (hNpr1) antagonism - Pilot CMLD screen (AID 1347052; calls by dose curve;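 further: HEK293 cells with hNpr1 stimulated by hNppA peptide at 0.1 nM; cGMP level read as GloSensor luciferase luminescence after agonist stimulation; on the % scale 0 is the no-effect control and ±100 the full control effect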). The settings on record: HEK293 hNpr1 GloSensor cGMP luminescence, ANP-stimulated; series mostly up to 9.22 µM.

The text below walks through data of PubChem BioAssay (NCATS).

Records with an inconclusive call do not appear. A number with no mark means an inactive call. The source made the active and inactive calls. Unless noted, the call rests on the fitted dose curve; in most records, active means well fitted curve in the direction sought with a large enough effect; inconclusive means small, poorly fitted or top-dose-only effect, or another doubt; inactive means no such curve, though single readings can be large; an effect the other way counts as inactive or inconclusive.

Chain of Atrial natriuretic peptide receptor 1 (Homo sapiens) (P16066 whole entry, looked up): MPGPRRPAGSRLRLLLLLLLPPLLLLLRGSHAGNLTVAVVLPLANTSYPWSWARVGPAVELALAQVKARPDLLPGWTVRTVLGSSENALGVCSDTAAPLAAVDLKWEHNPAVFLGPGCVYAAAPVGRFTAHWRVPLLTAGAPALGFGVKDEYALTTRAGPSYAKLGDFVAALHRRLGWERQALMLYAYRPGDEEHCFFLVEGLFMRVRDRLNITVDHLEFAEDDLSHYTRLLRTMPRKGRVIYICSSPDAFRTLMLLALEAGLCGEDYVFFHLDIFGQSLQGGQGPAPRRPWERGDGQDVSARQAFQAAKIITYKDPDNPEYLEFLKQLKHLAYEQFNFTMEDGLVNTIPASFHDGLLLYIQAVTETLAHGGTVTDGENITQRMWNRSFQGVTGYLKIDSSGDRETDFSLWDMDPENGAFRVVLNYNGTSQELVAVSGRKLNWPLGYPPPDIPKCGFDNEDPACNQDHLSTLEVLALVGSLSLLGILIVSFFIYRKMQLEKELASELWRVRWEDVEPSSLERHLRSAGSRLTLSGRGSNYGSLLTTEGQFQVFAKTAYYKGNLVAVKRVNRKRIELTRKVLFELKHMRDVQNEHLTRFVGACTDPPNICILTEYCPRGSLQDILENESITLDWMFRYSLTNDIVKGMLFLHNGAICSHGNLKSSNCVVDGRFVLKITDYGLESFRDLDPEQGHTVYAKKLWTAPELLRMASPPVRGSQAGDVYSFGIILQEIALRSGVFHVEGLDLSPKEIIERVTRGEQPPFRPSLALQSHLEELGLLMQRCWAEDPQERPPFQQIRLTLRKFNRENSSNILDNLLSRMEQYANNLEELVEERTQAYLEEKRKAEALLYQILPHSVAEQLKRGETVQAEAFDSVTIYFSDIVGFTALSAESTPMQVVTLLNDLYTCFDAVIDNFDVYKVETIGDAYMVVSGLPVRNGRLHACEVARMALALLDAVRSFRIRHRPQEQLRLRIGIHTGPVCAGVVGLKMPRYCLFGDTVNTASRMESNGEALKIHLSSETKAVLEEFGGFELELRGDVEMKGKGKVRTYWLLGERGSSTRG

In the case of `C[C@H]1Cc2c(-c3ccccc3)nc3c(c2CO1)CN(C(=O)NCc1ccco1)CC3`, in experiment [1], the activity, negative = inhibition is 0.465% [at 1.12 µM]. Besides, the Potency result in experiment [2], in experiment [3], in experiment [4], in experiment [5] and in experiment [6] was “inactive” in each case.

Consider `COC(=O)N[C@@H](c1ccco1)C(C(C)=O)C(=O)OC` (some centres not stated), for which the Potency entry in experiment [1], in experiment [2], in experiment [3], in experiment [4], in experiment [5] and in experiment [6] was “inactive” each time.

Regarding `COC(=O)CCCC1=CC2=C(c3ccccc3)C(=O)C(C)(OC(=O)C3CCCC3)C(=O)C2=CN1c1ccccc1` (configuration not stated), the Potency entry in experiment [1], in experiment [2], in experiment [3], in experiment [4], in experiment [5] and in experiment [6] was “inactive” in each case.

As to `O=C1c2ccccc2C(=O)N1CCCC[C@]12Cc3c(ccc4ccccc34)[C@H](O1)c1c(cc(-c3ccccc3)oc1=O)O2`, the Potency in experiment [1] is 753 nM (active); in experiment [2], 536 nM (active); in experiment [3] it was 379 nM (active); in experiment [4], 536 nM (active); in experiment [5], 1510 nM (active). The Potency entry in experiment [6] is “inactive”.

Turning to `C=CCNC(=O)N1CCc2nc(-c3ccccc3)c3c(c2C1)CO[C@@H](C)C3`, the activity, negative = inhibition in experiment [1] was -1.14% [at 1.12 µM]. For the same compound, the Potency result in experiment [2], in experiment [3], in experiment [4], in experiment [5] and in experiment [6] was “inactive” each time.

`COC(=O)CC=C[C@@H](C)[C@@H](C=NO[C@H](C)c1cn([C@H](CO)Cc2ccccc2)nn1)NS(=O)(=O)c1ccc(C)cc1`: the Potency entry in experiment [1], in experiment [2], in experiment [3], in experiment [4], in experiment [5] and in experiment [6] was “inactive” each time.

With `CCOC(=O)CN1C(=O)NC(c2cccc(F)c2)C(C(C)=O)=C1C` (configuration not stated), the Potency entry in experiment [1], in experiment [2], in experiment [3], in experiment [4], in experiment [5] and in experiment [6] was “inactive” each time.

For `COC(=O)C1=C(C(=O)OC)[C@@H]2Nc3ccccc3[C@@]23C[C@@H](C(=O)OC)N(C(=O)COCc2ccccc2)C3=N1`, the Potency result in experiment [1], in experiment [2], in experiment [3], in experiment [4], in experiment [5] and in experiment [6] was “inactive” each time.

For `CC1(OC(=O)c2ccco2)C(=O)C=C2C=C(c3ccsc3)OC=C2C1=O` (configuration not stated), the Potency entry in experiment [1], in experiment [2], in experiment [3], in experiment [4], in experiment [5] and in experiment [6] was “inactive” throughout.

In the case of `CC(=O)OC[C@H]1O[C@@H](ON=C2C[C@@H](O)[C@@H](O)[C@@H]3[C@H]4C(=O)N(Cc5ccccc5)C(=O)[C@@H]4CC[C@@H]23)[C@H](OC(C)=O)[C@@H](OC(C)=O)[C@H]1OC(C)=O`, the Potency entry in experiment [1], in experiment [2], in experiment [3], in experiment [4], in experiment [5] and in experiment [6] was “inactive” in each case.

Take `COC(=O)C12C[C@H](C)C3C(C)C(c4ccccc4C31)N2C(=O)C(F)(F)F` (some centres not stated): the Potency result in experiment [1], in experiment [2], in experiment [3], in experiment [4], in experiment [5] and in experiment [6] was “inactive” throughout.

With `CCN1C(=O)[C@@H]2[C@H]3[C@H](O)[C@H](O)CC(=NOC[C@@H](O)COCc4ccco4)[C@@H]3CC[C@H]2C1=O`, the Potency result in experiment [1], in experiment [2], in experiment [3], in experiment [4], in experiment [5] and in experiment [6] was “inactive” throughout.

For `CC[C@H](C)[C@@H](NC(=O)O[C@H]1C(=O)c2cc(OC)ccc2O[C@@H]1c1ccc(OC)c(Br)c1)C(=O)OC`, the Potency result in experiment [1], in experiment [2], in experiment [3], in experiment [4], in experiment [5] and in experiment [6] was “inactive” in each case.

As to `Cc1cc(O)cc(O)c1C(=O)OC1(C)C(=O)C=C2C=C(C=CCO)OC=C2C1=O` (configuration not stated), the Potency entry in experiment [1], in experiment [2], in experiment [3], in experiment [4], in experiment [5] and in experiment [6] was “inactive” in each case.

Take `CCN1C(=O)[C@@H]2[C@H]3[C@H](O)[C@H](O)CC(=NOC[C@@H](O)[C@H]4O[C@@H]5OC(C)(C)O[C@H]5[C@@H]4O)[C@@H]3CC[C@H]2C1=O`: the Potency result in experiment [1], in experiment [2], in experiment [3], in experiment [4], in experiment [5] and in experiment [6] was “inactive” throughout.

Consider `O=C1CCCC(C(C(=O)OCc2ccccc2)C(=O)OCc2ccccc2)C1` (configuration not stated), for which the Potency entry in experiment [1], in experiment [2], in experiment [3], in experiment [4], in experiment [5] and in experiment [6] was “inactive” throughout.

For the compound `C=CCCC1(CCC)C(=O)C(=C(O)c2ccccc2)C(=O)C(CCC)=C1OC` (configuration not stated), the Potency entry in experiment [1], in experiment [2], in experiment [3], in experiment [4], in experiment [5] and in experiment [6] was “inactive” in each case.
